The supplement of paper PMC10849652
Targets with a hit are over-represented here; the source holds about 8,800 in all. About 0.5% of all pairs of compound and target were hits.

What was measured:
Test in all cases: log2 fold change, soluble protein after heating vs DMSO (PISA); higher = thermal stabilisation; K562 lysate, 10 uM; active = over 0.2 and 3.5 SD of the protein, either way, in both replicates (recomputed)
[1] = compound: C1=CC=C(C=C1)[C@H](COC2=CC3=C(C=C2)NC(=O)N3)NC(=O)C4=CC=CN(C4=O)CC5=CC(=C(C=C5)F)F
Method in brief: (§1)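 Log-two fold change in thermal stability relative to solvent controls is reported from duplicates. For each sample, crude K562 extract from dounce-homogenised pellets in PBS pH 7.4 with 1 mM MgCl2, at 1 mg/mL protein, was treated with 10 μM compound for 30 min. Aliquots heated for 3 min across 48°C-58°C were pooled, brought to 0.5% NP-40 at 4°C and cleared at 21,000xg for 90 min. The supernatant was quantified by TMTpro 16plex LC-MS/MS with channel sums equalised.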

[2] = compound: CC1=C(SC2=C1C(=N[C@H](C3=NN=C(N32)C)CC(=O)N)C4=CC=C(C=C4)Cl)C
Method in brief: as §1

[3] = compound: CC1=C2C(=CC=C1)N=C(N(C2=O)C3=CC=CC=C3C)CN4C=NC5=C(N=CN=C54)N
Method in brief: as §1

[4] = compound: Cc1sc2c(c1C)C(c1ccc(Cl)cc1)=N[C@@H](CC(=O)OC(C)(C)C)c1nnc(C)n1-2
Method in brief: as §1

[5] = compound: c1ccc([C@@H]2C[C@H]2NC2CCNCC2)cc1
Method in brief: as §1

Measured: log2 fold change

C18orf25 isoform 2 (UniProt Q96B23)
UniProt Q96B23, sequence (Q96B23 whole entry, looked up): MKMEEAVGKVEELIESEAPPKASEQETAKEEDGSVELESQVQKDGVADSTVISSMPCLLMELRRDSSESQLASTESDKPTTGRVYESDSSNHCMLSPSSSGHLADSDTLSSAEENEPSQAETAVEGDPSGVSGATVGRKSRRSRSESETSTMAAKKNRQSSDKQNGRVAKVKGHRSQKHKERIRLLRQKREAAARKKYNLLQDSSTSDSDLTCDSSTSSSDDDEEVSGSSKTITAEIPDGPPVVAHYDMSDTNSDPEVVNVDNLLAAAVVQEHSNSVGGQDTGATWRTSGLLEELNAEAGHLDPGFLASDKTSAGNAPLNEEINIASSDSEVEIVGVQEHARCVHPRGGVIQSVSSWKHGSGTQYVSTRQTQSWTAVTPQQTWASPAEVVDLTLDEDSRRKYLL
inactive: [1] -0.005 | [2] 0.224 | [3] 0.008 | [4] 0.089 | [5] -0.003

CCDC47 (UniProt Q96A33)
UniProt Q96A33, sequence (Q96A33 whole entry, looked up): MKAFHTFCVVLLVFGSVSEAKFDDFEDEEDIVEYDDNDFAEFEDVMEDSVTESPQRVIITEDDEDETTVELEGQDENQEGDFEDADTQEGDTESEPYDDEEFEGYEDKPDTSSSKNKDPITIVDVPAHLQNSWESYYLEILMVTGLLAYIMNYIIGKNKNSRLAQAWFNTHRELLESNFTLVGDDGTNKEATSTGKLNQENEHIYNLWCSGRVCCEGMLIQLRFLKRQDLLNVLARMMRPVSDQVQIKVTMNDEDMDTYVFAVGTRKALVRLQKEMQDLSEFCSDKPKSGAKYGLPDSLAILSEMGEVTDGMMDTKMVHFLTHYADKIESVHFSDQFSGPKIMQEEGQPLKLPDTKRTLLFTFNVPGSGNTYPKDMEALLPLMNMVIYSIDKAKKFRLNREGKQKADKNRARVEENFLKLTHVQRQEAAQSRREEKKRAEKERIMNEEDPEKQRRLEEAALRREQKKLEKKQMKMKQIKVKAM
inactive: [1] -0.043 | [2] 0.005 | [3] 0.022 | [4] 0.017 | [5] 0.018

CES2 isoform 4 (UniProt O00748)
UniProt O00748, sequence (O00748 whole entry, looked up): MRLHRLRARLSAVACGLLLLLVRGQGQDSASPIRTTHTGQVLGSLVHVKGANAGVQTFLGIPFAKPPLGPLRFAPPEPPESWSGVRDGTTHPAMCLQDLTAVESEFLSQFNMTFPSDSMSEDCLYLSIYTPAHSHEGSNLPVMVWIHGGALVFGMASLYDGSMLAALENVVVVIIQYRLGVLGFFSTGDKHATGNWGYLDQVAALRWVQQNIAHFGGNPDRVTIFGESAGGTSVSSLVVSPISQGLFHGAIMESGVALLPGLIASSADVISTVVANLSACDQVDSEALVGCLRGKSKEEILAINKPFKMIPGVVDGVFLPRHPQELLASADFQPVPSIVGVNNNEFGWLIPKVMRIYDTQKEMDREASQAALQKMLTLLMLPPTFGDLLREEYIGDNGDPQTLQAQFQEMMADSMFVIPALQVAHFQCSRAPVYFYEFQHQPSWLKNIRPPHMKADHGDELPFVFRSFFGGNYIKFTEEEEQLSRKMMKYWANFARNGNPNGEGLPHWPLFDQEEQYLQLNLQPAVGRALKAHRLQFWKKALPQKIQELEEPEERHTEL
inactive: [1] 0.129 | [2] 0.159 | [3] -0.089 | [4] 0.093 | [5] -0.07

ATP2B4 (UniProt P23634)
UniProt P23634, sequence (P23634 whole entry, looked up): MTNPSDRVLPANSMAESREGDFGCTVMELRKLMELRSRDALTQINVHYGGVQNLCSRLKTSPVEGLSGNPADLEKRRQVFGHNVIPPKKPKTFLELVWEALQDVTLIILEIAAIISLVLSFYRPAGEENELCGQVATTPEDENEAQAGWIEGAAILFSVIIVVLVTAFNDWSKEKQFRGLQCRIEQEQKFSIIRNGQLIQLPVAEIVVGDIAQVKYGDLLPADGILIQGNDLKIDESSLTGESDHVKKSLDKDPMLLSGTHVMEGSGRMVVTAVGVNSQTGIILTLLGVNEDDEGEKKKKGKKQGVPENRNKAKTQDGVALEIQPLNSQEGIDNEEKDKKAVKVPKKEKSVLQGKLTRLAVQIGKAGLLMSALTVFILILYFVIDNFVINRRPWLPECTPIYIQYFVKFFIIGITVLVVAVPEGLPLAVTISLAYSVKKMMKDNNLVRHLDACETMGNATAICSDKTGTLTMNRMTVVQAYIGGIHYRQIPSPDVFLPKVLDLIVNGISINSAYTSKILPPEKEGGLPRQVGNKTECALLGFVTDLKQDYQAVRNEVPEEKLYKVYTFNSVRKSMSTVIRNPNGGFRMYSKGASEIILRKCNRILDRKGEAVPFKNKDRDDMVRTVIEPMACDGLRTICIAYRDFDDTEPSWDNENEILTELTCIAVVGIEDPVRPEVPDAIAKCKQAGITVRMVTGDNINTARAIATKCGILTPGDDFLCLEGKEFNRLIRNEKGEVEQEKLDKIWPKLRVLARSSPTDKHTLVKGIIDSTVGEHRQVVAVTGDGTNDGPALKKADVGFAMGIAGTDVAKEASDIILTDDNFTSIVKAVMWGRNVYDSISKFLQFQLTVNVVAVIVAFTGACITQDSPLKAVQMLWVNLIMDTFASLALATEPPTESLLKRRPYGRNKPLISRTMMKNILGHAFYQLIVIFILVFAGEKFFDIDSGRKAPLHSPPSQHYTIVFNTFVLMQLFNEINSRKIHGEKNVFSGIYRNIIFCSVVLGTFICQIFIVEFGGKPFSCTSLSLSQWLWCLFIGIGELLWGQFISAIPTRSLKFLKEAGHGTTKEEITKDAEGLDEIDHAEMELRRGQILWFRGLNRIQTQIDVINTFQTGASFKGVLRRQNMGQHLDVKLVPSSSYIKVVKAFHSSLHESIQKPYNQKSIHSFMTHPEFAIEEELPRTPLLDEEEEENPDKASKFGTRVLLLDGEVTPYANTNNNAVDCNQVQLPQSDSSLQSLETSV
inactive: [1] -0.021 | [2] 0.036 | [3] 0.059 | [4] 0.029 | [5] -0.081

CELF1 isoform 4 (UniProt Q92879)
UniProt Q92879, sequence (Q92879 whole entry, looked up): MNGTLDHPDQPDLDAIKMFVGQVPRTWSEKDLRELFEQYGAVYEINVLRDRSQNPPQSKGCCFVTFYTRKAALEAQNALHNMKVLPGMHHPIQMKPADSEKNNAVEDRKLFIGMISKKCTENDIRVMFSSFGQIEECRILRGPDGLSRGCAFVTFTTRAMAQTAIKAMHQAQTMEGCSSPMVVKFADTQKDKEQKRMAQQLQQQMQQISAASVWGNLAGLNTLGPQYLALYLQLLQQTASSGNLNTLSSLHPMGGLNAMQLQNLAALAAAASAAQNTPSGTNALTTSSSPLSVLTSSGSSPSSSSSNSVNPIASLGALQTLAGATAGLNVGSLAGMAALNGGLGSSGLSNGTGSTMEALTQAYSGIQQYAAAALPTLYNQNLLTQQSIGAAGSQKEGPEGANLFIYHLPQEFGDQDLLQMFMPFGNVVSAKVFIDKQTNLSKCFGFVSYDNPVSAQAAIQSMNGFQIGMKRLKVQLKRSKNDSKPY
inactive: [1] 0.04 | [2] -0.005 | [3] 0.07 | [4] 0.044 | [5] 0.144

BCKDK (UniProt O14874)
inactive: [1] -0.036 | [2] -0.007 | [3] -0.037 | [4] 0.016 | [5] 0.012

ATG4B (UniProt Q9Y4P1)
UniProt Q9Y4P1, sequence (Q9Y4P1 whole entry, looked up): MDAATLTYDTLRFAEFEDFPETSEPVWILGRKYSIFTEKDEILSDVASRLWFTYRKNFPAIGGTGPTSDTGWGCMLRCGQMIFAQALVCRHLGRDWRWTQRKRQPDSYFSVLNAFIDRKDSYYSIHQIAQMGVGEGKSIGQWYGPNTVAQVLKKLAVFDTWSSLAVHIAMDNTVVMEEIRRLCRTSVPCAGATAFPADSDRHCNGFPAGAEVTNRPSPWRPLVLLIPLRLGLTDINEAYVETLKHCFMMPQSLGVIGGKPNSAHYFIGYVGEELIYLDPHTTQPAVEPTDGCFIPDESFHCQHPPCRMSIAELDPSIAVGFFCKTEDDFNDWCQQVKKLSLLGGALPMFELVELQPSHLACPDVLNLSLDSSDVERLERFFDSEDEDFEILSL
inactive: [1] 0.004 | [2] 0.034 | [3] 0.017 | [4] -0.002 | [5] 0.051

CBFA2T3 (UniProt O75081)
UniProt O75081, sequence (O75081 whole entry, looked up): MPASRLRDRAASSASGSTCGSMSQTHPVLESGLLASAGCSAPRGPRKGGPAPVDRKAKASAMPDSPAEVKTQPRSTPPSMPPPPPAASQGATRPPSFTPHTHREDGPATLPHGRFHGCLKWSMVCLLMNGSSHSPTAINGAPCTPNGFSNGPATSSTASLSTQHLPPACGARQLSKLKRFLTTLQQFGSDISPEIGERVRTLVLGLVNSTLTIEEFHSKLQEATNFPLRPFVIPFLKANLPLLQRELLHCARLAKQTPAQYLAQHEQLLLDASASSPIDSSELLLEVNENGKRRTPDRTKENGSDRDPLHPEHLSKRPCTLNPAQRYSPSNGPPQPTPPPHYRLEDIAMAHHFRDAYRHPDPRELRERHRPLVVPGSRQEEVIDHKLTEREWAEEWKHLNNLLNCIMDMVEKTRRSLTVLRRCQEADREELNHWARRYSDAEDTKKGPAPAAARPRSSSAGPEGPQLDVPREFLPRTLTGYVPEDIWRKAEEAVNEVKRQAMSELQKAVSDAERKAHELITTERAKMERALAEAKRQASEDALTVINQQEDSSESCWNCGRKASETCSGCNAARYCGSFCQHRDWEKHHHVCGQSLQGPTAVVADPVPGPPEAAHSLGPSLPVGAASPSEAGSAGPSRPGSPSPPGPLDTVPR
inactive: [1] -0.029 | [2] -0.01 | [3] 0.058 | [4] 0.009 | [5] 0.019

CCDC85B (UniProt Q15834)
UniProt Q15834, sequence (Q15834 whole entry, looked up): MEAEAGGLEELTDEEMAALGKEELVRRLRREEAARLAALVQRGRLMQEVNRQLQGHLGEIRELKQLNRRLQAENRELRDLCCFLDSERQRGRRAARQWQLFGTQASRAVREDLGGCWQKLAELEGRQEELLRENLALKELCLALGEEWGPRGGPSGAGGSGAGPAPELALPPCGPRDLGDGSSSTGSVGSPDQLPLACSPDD
inactive: [1] -0.033 | [2] -0.132 | [3] 0.08 | [4] -0.04 | [5] -0.034
